Measurements reported in paper PMC5540273 (PLoS ONE, 2017).

Tests used:
Settings in all cases: concentration: 1 μM, replicates: in singlicate; n = 1
MEK5 = tested on: T1, MEK5
T1 construct: gene MAP2K5

MEK6 = tested on: T2, MEK6
T2 construct: gene MAP2K6

MELK = tested on: MELK
MERTK = tested on: MERTK
MET = tested on: MET
MINK = tested on: T3, MINK
T3 construct: gene MINK1

MKK7 = tested on: MKK7
MKNK1 = tested on: MKNK1
MKNK2 = tested on: MKNK2
MLCK = tested on: T4, MLCK
T4 construct: gene MYLK3
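Also: KINOMEscan kinase panel screen.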

Row | Structure (SMILES) | %Inh (MEK5) [%] | %Inh (MEK6) [%] | %Inh (MELK) [%] | %Inh (MERTK) [%] | %Inh (MET) [%] | %Inh (MINK) [%] | %Inh (MKK7) [%] | %Inh (MKNK1) [%] | %Inh (MKNK2) [%] | %Inh (MLCK) [%]
1 | COc1ccc(Nc2nccc(NCCNC(=O)c3cc4ccccc4s3)n2)cc1 [GSK1379896] | 33 | 0 | 0 | 24 | 0 | 2 | 0 | 0 | 0 | 0
2 | CNC(=O)c1ccccc1Nc1nc(Nc2ccc(N3CCOCC3)cc2)ncc1Cl.Cl [GSK1576028] | 97.6 | 79 | 99.8 | 100 | 95 | 72 | 0 | 14 | 82 | 96.1
3 | Cc1ccc(C(=O)N2CC[C@@H](O)C2)cc1-n1c(C)cc(OCc2ccc(F)cc2F)c(Br)c1=O | 0 | 0 | 0 | 0 | 0 | 0 | 0 | 0 | 0 | 0
4 | Cl.Cl.NCC(NCc1ccc(-c2ccnc3[nH]ccc23)s1)c1ccccc1 (stereo not shown) [GSK1321565] | 43 | 4 | 64 | 74 | 0 | 51 | 0 | 2 | 65 | 6
5 | COc1cc(Nc2nccc(-c3c(-c4cccc(NC(=O)c5c(F)cccc5F)c4)nn4ccccc34)n2)cc(OC)c1OC [GSK323521] | 79 | 3 | 3 | 59 | 58 | 8 | 32 | 7 | 22 | 9
6 | O=c1[nH]cc(-c2ccc(N3CCOCC3)cc2)c2sc(-c3cn[nH]c3)cc12 [GSK2276055] | 8 | 29 | 17 | 7 | 0 | 26 | 0 | 0 | 9 | 19
7 | Cl.Cl.NCC(NC(=O)c1cc(-c2ccccc2)c(-c2ccnc3[nH]ccc23)s1)c1ccccc1 (stereo not shown) [GSK1321561] | 19 | 6 | 37 | 44 | 3 | 90.7 | 17 | 20 | 19 | 40
8 | Cn1cc(-c2[nH]c3cc(NC(=O)[C@H](N)C4CCCCC4)cc4c3c2C=NNC4=O)cn1 | 100 | 3 | 60 | 95.1 | 5 | 96.5 | 0 | 100 | 100 | 84
9 | CCc1ccc(-c2ccc3c(c2)-c2c(cnn2C)S(=O)(=O)N3C)cc1 | 0 | 0 | 0 | 0 | 26 | 0 | 0 | 0 | 0 | 1
10 | Nc1ncnc2c1nc(-c1ccccc1)n2-c1ccccc1 [SKF-97293] | 32 | 27 | 0 | 0 | 10 | 16 | 38 | 0 | 18 | 23
11 | Nc1ncc(-c2cccnc2)c2scc(-c3ccc4c(c3)CCN4C(=O)Cc3ccccc3)c12 [GSK683281] | 99.7 | 0 | 100 | 69 | 33 | 41 | 30 | 5 | 15 | 14
12 | FC(F)(F)c1ccc(/C=C/c2cncnc2Nc2ccc3[nH]c(Cc4ccccc4)nc3c2)cc1 [GW709199] | 32 | 0 | 0 | 4 | 16 | 1 | 0 | 0 | 0 | 0
13 | COc1ccc(CNC(=O)NC2CCN(c3ccnc(Nc4ccc(F)cc4)n3)CC2)cc1 [GSK1379788] | 9 | 0 | 0 | 0 | 0 | 0 | 0 | 2 | 0 | 0
14 | Cc1cccc(NC(=O)Nc2ccc(Oc3ncnc4ccn(C)c34)cc2)c1 | 25 | 0 | 0 | 9 | 19 | 3 | 0 | 3 | 88 | 0
15 | COc1cccc(C2=C(Nc3ccc(Cl)c(C(=O)O)c3)C(=O)NC2=O)c1 [SB-390769] | 18 | 0 | 7 | 0 | 8 | 100 | 18 | 4 | 5 | 100
16 | COC(=O)Nc1nc2ccc(Oc3ccc(NC(=O)Nc4cc(C(F)(F)F)ccc4F)cc3)cc2n1C.Cl [GW692089] | 15 | 0 | 0 | 94.2 | 62 | 20 | 0 | 75 | 90.2 | 34
